The target of assay [1] is Tyrosine-protein kinase Fer (Homo sapiens) (UniProt P16591). To be noted: at 1 µM.
Assay [2] has as its target Tyrosine-protein kinase Fes/Fps (Homo sapiens) (UniProt P07332). To be noted: at 0.1 µM.
For assay [3] the target is unchanged. Conditions: at 1 µM.
In assay [4] the target is Fibroblast growth factor receptor 1 (Homo sapiens) (UniProt P11362). To be noted: at 0.1 µM.
The target is the same in assay [5]. Conditions: at 1 µM.
Assay [6] has as its target Fibroblast growth factor receptor 2 (Homo sapiens) (UniProt P21802). Conditions: at 0.1 µM.
Assay [7] has the same target. Conditions: at 1 µM.
Assay [8] concerns the target Fibroblast growth factor receptor 3 (Homo sapiens) (UniProt P22607). Conditions: at 0.1 µM.
Assay [9] has the same target. To be noted: at 1 µM.
The target in assay [10] is Fibroblast growth factor receptor 4 (Homo sapiens) (UniProt P22455). Conditions: at 0.1 µM.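 Also: values are mean percent inhibition of FGFR4.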
Sequence of Fibroblast growth factor receptor 4 (Homo sapiens) (P22455 22-802 limits assumed): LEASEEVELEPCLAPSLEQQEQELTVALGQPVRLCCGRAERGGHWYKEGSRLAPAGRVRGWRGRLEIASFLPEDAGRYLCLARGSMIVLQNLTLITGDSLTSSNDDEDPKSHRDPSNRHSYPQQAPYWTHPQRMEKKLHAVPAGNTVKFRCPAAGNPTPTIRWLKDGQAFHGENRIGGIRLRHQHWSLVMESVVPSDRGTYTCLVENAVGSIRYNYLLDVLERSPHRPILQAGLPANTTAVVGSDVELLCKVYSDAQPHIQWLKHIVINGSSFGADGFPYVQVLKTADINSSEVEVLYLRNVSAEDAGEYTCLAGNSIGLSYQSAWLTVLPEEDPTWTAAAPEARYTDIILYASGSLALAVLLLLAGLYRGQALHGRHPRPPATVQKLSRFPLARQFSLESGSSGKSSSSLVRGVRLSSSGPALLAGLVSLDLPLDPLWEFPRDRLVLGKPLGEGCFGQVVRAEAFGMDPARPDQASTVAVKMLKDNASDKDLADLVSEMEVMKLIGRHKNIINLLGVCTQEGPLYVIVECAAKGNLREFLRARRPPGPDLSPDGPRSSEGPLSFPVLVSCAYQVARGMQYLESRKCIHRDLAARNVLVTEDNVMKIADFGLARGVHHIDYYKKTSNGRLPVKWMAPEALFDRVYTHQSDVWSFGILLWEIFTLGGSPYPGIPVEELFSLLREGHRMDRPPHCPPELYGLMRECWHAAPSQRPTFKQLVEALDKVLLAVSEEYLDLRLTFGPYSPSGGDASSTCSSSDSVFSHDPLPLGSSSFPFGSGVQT

Values joined by “and” are separate entries in the source; they are usually repeats but may differ in a detail not shown here. Equal entries are not always repeated.

A word on the inhibition: it is the relative decrease from the control value, in per cent.

Sequence of Tyrosine-protein kinase Fer (Homo sapiens) (P16591 whole entry, looked up): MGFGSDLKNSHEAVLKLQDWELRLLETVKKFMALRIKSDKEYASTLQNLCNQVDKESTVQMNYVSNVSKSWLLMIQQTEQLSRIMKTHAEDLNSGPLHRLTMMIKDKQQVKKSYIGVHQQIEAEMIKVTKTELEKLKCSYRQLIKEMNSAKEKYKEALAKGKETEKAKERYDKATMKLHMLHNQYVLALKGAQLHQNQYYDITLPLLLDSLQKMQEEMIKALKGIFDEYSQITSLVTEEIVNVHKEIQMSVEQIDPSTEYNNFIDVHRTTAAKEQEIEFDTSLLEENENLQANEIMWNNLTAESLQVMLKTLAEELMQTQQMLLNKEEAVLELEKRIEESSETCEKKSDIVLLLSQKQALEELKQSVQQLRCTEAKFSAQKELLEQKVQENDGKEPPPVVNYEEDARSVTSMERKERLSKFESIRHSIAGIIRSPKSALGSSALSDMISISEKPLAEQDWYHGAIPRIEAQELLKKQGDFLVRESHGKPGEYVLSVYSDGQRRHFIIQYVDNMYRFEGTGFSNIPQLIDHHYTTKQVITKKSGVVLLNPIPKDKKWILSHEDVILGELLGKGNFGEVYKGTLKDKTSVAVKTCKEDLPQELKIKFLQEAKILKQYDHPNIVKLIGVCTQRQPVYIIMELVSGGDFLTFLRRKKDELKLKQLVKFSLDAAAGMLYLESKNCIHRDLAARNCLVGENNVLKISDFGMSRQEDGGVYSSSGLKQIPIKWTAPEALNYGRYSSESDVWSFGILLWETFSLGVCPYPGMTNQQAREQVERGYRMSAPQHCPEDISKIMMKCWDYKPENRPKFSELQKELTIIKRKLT
Sequence of Fibroblast growth factor receptor 1 (Homo sapiens) (P11362 22-822 limits assumed): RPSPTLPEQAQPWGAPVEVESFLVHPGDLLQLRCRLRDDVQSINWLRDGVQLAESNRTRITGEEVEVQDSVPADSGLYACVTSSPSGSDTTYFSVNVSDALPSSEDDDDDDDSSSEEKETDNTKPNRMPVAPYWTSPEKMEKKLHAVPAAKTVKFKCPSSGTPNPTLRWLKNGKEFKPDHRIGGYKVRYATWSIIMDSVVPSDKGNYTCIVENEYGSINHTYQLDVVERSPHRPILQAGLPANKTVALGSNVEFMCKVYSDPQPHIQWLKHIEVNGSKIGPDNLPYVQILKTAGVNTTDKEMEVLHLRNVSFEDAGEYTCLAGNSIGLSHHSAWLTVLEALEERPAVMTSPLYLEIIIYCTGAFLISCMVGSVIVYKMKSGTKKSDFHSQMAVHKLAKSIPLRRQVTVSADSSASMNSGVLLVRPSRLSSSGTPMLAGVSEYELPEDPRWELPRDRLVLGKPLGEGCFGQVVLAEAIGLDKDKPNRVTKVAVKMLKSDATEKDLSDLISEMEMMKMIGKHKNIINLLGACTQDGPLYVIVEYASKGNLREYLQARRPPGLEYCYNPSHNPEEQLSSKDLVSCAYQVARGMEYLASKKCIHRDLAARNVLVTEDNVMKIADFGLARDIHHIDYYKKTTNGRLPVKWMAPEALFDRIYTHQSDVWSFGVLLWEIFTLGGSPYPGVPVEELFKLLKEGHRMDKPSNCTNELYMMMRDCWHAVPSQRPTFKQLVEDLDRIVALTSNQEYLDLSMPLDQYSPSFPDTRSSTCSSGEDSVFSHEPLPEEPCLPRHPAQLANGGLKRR
Sequence of Fibroblast growth factor receptor 3 (Homo sapiens) (P22607 23-806 limits assumed): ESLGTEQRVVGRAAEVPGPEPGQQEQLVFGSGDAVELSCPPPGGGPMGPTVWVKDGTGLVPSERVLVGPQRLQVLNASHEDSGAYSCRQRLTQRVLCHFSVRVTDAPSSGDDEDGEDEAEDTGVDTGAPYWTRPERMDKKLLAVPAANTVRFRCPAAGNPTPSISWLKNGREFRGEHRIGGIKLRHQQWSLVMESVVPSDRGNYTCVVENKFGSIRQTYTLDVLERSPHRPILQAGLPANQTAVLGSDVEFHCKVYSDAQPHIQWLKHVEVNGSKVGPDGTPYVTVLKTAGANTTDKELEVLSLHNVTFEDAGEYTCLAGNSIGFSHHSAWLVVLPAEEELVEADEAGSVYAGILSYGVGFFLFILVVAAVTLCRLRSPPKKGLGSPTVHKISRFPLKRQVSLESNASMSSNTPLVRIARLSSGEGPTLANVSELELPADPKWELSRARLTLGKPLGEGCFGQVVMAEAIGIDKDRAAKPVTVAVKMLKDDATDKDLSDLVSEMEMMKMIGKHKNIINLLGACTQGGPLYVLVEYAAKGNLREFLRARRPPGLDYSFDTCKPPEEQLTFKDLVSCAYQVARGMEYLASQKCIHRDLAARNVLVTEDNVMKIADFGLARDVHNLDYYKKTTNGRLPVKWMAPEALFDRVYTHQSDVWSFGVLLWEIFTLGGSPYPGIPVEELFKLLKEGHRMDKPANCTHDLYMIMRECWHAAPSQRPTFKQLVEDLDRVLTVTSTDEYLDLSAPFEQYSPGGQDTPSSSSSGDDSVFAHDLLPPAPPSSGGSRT
Sequence of Fibroblast growth factor receptor 2 (Homo sapiens) (P21802 22-821 limits assumed): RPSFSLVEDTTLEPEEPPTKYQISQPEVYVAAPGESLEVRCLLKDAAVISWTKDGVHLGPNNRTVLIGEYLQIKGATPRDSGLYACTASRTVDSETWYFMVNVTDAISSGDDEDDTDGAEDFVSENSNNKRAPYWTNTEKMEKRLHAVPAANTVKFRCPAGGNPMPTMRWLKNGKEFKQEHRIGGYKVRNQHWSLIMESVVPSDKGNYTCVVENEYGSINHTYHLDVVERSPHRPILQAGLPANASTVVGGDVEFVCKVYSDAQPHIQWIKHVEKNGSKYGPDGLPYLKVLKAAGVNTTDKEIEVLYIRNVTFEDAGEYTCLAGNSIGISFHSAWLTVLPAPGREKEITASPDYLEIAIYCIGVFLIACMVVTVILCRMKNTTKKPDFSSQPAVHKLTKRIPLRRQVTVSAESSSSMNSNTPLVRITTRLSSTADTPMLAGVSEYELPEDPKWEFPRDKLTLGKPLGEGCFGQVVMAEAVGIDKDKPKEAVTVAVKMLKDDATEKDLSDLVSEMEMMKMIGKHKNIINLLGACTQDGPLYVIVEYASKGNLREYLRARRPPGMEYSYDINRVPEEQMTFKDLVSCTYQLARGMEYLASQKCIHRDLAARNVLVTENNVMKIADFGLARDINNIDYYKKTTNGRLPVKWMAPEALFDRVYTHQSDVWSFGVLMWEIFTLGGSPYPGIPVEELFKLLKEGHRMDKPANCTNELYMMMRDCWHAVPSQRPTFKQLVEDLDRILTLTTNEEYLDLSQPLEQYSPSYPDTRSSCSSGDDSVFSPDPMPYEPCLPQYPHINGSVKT
Sequence of Tyrosine-protein kinase Fes/Fps (Homo sapiens) (P07332 whole entry): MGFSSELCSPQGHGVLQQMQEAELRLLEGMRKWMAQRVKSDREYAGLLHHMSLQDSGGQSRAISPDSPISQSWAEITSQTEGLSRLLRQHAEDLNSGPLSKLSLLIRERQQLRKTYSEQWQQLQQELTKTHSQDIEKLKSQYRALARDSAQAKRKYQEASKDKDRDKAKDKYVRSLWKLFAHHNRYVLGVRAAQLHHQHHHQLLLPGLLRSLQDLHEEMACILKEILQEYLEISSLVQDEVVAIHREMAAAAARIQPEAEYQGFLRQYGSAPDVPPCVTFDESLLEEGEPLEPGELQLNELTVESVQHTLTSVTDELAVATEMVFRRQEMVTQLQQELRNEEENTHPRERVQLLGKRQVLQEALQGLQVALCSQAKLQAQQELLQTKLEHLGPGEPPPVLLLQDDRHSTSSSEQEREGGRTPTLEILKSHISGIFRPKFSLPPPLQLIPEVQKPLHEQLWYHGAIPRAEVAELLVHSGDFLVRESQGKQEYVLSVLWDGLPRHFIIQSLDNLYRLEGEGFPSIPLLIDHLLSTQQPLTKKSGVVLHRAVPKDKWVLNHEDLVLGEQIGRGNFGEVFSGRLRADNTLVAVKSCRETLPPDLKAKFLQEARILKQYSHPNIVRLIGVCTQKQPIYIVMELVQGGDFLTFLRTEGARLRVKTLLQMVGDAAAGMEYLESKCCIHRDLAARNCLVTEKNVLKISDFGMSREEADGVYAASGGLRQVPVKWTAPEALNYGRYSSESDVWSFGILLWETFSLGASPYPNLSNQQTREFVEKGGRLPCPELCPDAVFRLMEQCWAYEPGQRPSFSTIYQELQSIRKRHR

On to `OCCCNc1nccc(-c2c(-c3ccc(F)cc3)nn3cc(C(F)(F)F)ccc23)n1`, for which the inhibition in assay [1] was 2.56%; in assay [2] it was 1.95%; in [3], 2.62%; in assay [4] it was 6%; in assay [5], 6.47%; in assay [6], 0.64%. For the same molecule, the inhibition in [7] amounted to 3.29%; in assay [8], 2.01%; in assay [9] it was 1.53%; in [10], 1.17%.
Turning to `Fc1cccc(COc2ccc(Nc3ncncc3C#Cc3ccccc3)cc2Cl)c1`, the inhibition in assay [1] worked out at 6.06%; in assay [2], 2.55%; in assay [3] it was 3.61%; in assay [4], 2.88%; in assay [5] it was 2.38%; in assay [6] it was 4.03%. The inhibition in assay [7] stood at 5.85%; in [8], 4.99%; in assay [9], 3.8%; in assay [10], 0.25%.
For the molecule `Cn1c(-c2nonc2N)nc2cnccc21`, the inhibition came to 6.7% in [1]; 2.6% in [2]; 3.53% in assay [3]; 4.78% in [4]; 2.36% in assay [5]; 2.83% in assay [6]. The inhibition in assay [7] is 1.91%; in assay [8], 5.11%; in assay [9], 1.94%; in [10] it was -0.24%.
As for `CCS(=O)(=O)c1ccc(OC)c(Nc2ncc(-c3cccc(C(C)=O)c3)o2)c1`, the inhibition in assay [1] stood at 3.06%; in assay [2], 1.69%; in assay [3], 2.72%; in [4] it was 4.89%; in assay [5] it was 12.9%; in assay [6], 17.2%. The inhibition turned out to be 52.6% in assay [7], 20% in assay [8], 60% in [9] and 1.41% in assay [10].
As for `CCn1c(-c2nonc2N)nc2cncc(C(=O)NCCNC)c21`, the inhibition in [1] was determined as 3.14%; in assay [2] it was 4.48%; in assay [3], 4.8%; in [4] it was 2.05%; in [5], 4.72%; in assay [6], 3.81%. Moreover, the inhibition amounted to 5.33% in assay [7], 2% in assay [8], 5.02% in assay [9] and 0.72% in assay [10].
As to `CN1CCC(n2cnc(-c3ccc(F)cc3)c2-c2ccnc(NCCO)n2)CC1`, the inhibition in [1] was 7.14%; in [2], 2.72%; in [3], 3.24%; in assay [4], 3.14%; in [5], -2.05%; in assay [6], 3.73%. The inhibition was 6.49% in assay [7], 7.57% in assay [8], 5.67% in assay [9] and -1.01% in [10].
For the molecule `CNC(=O)c1ncccc1Nc1nc(Nc2cc3c(cc2OC)CCCN3C(=O)CN(C)C)nc2[nH]ccc12`, the inhibition in assay [1] was 80.1%; in [2], 44.3%; in assay [3] it was 80.6%; in assay [4], 9.89%; in assay [5], 3.03%; in assay [6], 6.69%. Moreover, the inhibition in assay [7] came out at 6.99%; in assay [8], 7.55%; in assay [9], 4.61%; in assay [10], 2.18%.
Consider `CN(c1ccc(NC(=O)NCCN2CCOCC2)cc1)c1ccnc(Nc2ccc(CS(C)(=O)=O)cc2)n1`, for which the inhibition in assay [1] was determined as 20.6%; in assay [2], 2.04%; in assay [3], 7.78%; in assay [4], 1.48%; in assay [5], 0.91%; in assay [6], 7.93%. For the same molecule, the inhibition in assay [7] is 14.8%; in assay [8] it was 6.19%; in assay [9] it was 10.3%; in assay [10], 1.27%.
For the molecule `Nc1nonc1-c1nc2cnccc2n1C1CC1`, the inhibition is 0.34% and 3.05% in assay [1]; 2.84% and 0.98% in [2]; 3.51% and 0.87% in assay [3]; 13.1% and 2.25% in assay [4]; 8.28% and -2.04% in assay [5]; 5.07% and -2.09% in [6]. The inhibition was 8.58% and -2.64% in [7]; 7.58% and 1.46% in assay [8]; 8.03% and -1.3% in [9]; 0.52% and -4.76% in assay [10].
In the case of `COC(=O)Nc1nc2cc(Oc3ccc(NC(=O)Nc4ccccc4)cc3)ccc2[nH]1`, the inhibition in [1] is 3.19%; in assay [2], 1.46%; in assay [3], 1.32%; in assay [4], -5.22%; in assay [5], 1.47%; in [6], 1.69%. Also, the inhibition in [7] was 4.03%; in assay [8], 5.75%; in [9], 3.54%; in [10], 0.83%.
Take `COc1cc(N2CCN(C(C)C)CC2)ccc1Nc1nc(Nc2cccc(F)c2C(=O)O)c2cc[nH]c2n1`: the inhibition was 75.6% in assay [1]; 18.5% in assay [2]; 63.7% in [3]; 2.19% in assay [4]; 6.27% in assay [5]; 7.3% in [6]. In addition, the inhibition was 9.34% in assay [7], 4.65% in assay [8], 8.48% in [9] and -2.62% in assay [10].
Regarding `COc1cc2c(cc1Nc1nc(Nc3cccc(F)c3C(N)=O)c3cc[nH]c3n1)N(C(=O)CN1CCN(C(C)C)CC1)CC2`, the inhibition in [1] is 53.2%; in assay [2], 14%; in [3] it was 59.2%; in assay [4], 11.4%; in assay [5], 2.78%; in assay [6], 5.89%. For the same molecule, the inhibition in assay [7] was determined as 0.93%; in [8] it was 7.88%; in assay [9], 3.19%; in [10] it was 1.09%.
Consider `NS(=O)(=O)c1ccc(N/N=C2\C(=O)Nc3cccc(CCc4ccncc4)c32)cc1`, for which the inhibition in [1] is 5.66%; in [2], 0.64%; in assay [3] it was -0.42%; in [4] it was 5.09%; in [5], 16.7%; in assay [6] it was 7.6%. The inhibition in assay [7] was 18.2%; in assay [8] it was 6.3%; in assay [9], 19.2%; in assay [10], 4.76%.
On to `O=C(Nc1n[nH]c2nnc(-c3cccnc3)cc12)C1CC1`, for which the inhibition was 0.68% in assay [1]; -0.26% in [2]; -1.66% in assay [3]; -0.17% in [4]; -1.08% in [5]; -0.85% in [6]. Besides, the inhibition in [7] is -0.69%; in [8], 0.05%; in assay [9], 1.8%; in assay [10], 2.02%.
Regarding `COc1cc(N2CCN(C(C)C)CC2)ccc1Nc1nc(Nc2cccc3ncccc23)c2cc[nH]c2n1`, the inhibition is 44.4% in assay [1]; 0.44% in [2]; 10% in [3]; -4.53% in assay [4]; -4.83% in [5]; -2.09% in assay [6]. Besides, the inhibition in assay [7] was determined as 1.97%; in assay [8], 0.3%; in [9], 0.87%; in [10], 0.6%.
